Results published in PubChem BioAssay (Tox21).
Records with an inconclusive call do not appear. Activity calls are given as the source filed them. Unless noted, calls come from the whole dose curve; as a rule, active = well fitted curve in the direction sought with a large enough effect in the repeat runs; inconclusive = weak or mixed curves; inactive = no such curve, though single readings can be large; an effect the other way counts as inactive or inconclusive.

Legend:
[1] = target: Thyrotropin receptor (Homo sapiens) (UniProt P16473); experiment: qHTS assay to identify small molecule antagonists of the thyroid stimulating hormone receptor (TSHR) signaling pathway (AID 1259385; calls by dose curve; note: nearly all actives have a fitted effect of over 20% in size)
Outline: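 TSHR-HEK293 cells (800/well) plated 18 h, then compounds with Ro20-1724 and TSH at 1.5 ng/mL final, 30 min at room temperature. cAMP quantified by HTRF (cAMP-d2/anti-cAMP-cryptate, 1 h); 15 concentrations in triplicate.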

[2] = target: Progesterone receptor (Homo sapiens) (UniProt P06401); experiment: qHTS assay to identify small molecule antagonists of the progesterone receptor (PR) signaling pathway (AID 1346795; active = well fitted inhibition curve with a large enough effect in the signal ratio in the repeat runs, not every such curve was filed as active; the % refers to the signal ratio)
Outline: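 In HEK293T cells bearing the PR-UAS-bla reporter, compound effects on promegestone-driven (1 nM) beta-lactamase expression are assessed after 16 hr using a fluorescent FRET substrate incubated 2 hr at room temperature.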

[3] = qHTS assay to identify small molecule antagonists of the progesterone receptor (PR) signaling pathway - cell viability counter screen (AID 1346798); note: series mostly up to about 92 µM; nearly all actives have a fitted effect of over 50% in size
Outline: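 Following a 4 hr attachment, PR-UAS-bla HEK293T cells in charcoal-stripped FBS medium were exposed to compounds with R5020 for 16 hr; CellTiter-Glo was added and luminescence read after 30 min at room temperature.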

[4] = qHTS assay to identify small molecule agonists of the progesterone receptor (PR) signaling pathway - cell viability counter screen (AID 1346799; calls by dose curve; note: nearly all actives have a fitted effect of over 45% in size)
Outline: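 Here, 3,000 PR-UAS-bla HEK293T cells per well were treated with compounds for 16 hr after a 6 hr preincubation at 37C and 5% CO2; cell viability is the CellTiter-Glo luminescence signal.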

[5] = qHTS assay to identify small molecule antagonists of the TGF-beta/Smad signaling pathway - cell viability counter screen (AID 1346824); note: nearly all actives have a fitted effect of over 50% in size
Outline: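 SBE-bla HEK 293T cells, incubated overnight, then compound plus 0.25 ng/mL TGF-beta1 (stock added) for 5 hr at 37 C. Viability was read in the same wells by CellTiter-Glo luminescence after 30 min at room temperature.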

[6] = qHTS assay to identify small molecule agonists of the TGF-beta/Smad signaling pathway - cell viability counter screen (AID 1346829); note: top concentration of the series differs between compounds; nearly all actives have a fitted effect of over 45% in size
Outline: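 Luminescence from CellTiter-Glo, read after a 30 min room-temperature incubation, gives cell viability of SBE-bla HEK 293T cells treated 5 hr with compounds at 37 C.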

[7] = qHTS assay to identify small molecule agonists of the TGF-beta/Smad signaling pathway (AID 1346859; active = well fitted activation curve with a large enough effect in the signal ratio in the repeat runs, not every such curve was filed as active; the % refers to the signal ratio; note: series mostly up to about 77 µM)
Outline: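 Each well held 4,000 SBE-bla HEK 293T cells incubated overnight before compound addition; 5 hr later the cleavable FRET substrate went on for 2 hr at room temperature, and fluorescence was read at two emissions.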

[8] = target: Thyrotropin-releasing hormone receptor (Homo sapiens) (UniProt P34981); experiment: qHTS assay to identify small molecule agonists of the thyrotropin-releasing hormone receptor (TRHR) signaling pathway (AID 1346891; calls by dose curve; note: series mostly up to about 58 µM)
Outline: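 Screening of agonists relied on calcium signalling in HEK293 cells expressing human TRHR: dye loading 2 h at 37 °C preceded compound addition and a 3-min fluorescence time course.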

[9] = Caspase-3/7 induction in HepG2 cells by small molecules, qHTS assay (AID 1346978); note: nearly all actives have a fitted effect of over 15% in size
Outline: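 Wild-type HepG2 cells, 2,000/well, settled 5 hr at 37 C and 5% CO2, then compound-treated for 17 hr; caspase-3/7 activity read by luminescent Caspase-Glo 3/7 after 30 min at room temperature.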

[10] = Caspase-3/7 induction in CHO-K1 cells by small molecules, qHTS assay (AID 1346980); note: nearly all actives have a fitted effect of over 15% in size
Outline: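 Wild-type CHO-K1 cells exposed to compounds for 17hr at 37 C, 5% CO2. Caspase-3/7 activity then measured by Caspase-Glo 3/7 luminescence after 30min at room temperature.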

[11] = target: Nuclear receptor subfamily 1 group I member 2 (Homo sapiens) (UniProt O75469); experiment: Human pregnane X receptor (PXR) small molecule agonists, qHTS assay (AID 1346982); note: nearly all actives have a fitted effect of over 35% in size
Outline: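 Tox21 qHTS; PXR-Luc HepG2; compounds pinned from DMSO; 24 hr, 37 C; ONE-Glo luciferase detection, 30 min room temperature.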

[12] = qHTS assay to identify small molecule agonists of the estrogen receptor alpha (ER-alpha) signaling pathway in the presence of an antagonist - cell viability counter screen (AID 1259386);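 note: series mostly up to about 92 µM; cells exposed to compounds for 22 h at 37 °C before the viability read; nearly all actives have a fitted effect of over 30% in size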
Outline: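 Using estrogen-depleted VM7Luc4E2 cells, the 15-concentration compound series was applied together with 10.0nM ICI-182,780 and incubated 22hr at 37C/5% CO2. Cell viability was then scored by CellTiter-Fluor.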

[13] = target: Progesterone receptor (Homo sapiens) (UniProt P06401); experiment: qHTS assay to identify small molecule agonists of the progesterone receptor (PR) signaling pathway (AID 1346784; calls by dose curve; note: nearly all actives have a fitted effect of over 30% in size)
Outline: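 Compounds were tested for PR agonism in HEK 293T cells bearing a beta-lactamase gene under UAS control. Treatment lasted 16 hr at 37C; signal came from fluorescence of a FRET substrate.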

[14] = target: Thyrotropin-releasing hormone receptor (Homo sapiens) (UniProt P34981); experiment: qHTS assay to identify small molecule antagonists of the thyrotropin-releasing hormone receptor (TRHR) signaling pathway (AID 1346877; active = well fitted inhibition curve with a large enough effect in the repeat runs, not every such curve was filed as active; note: series mostly up to about 51 µM)
Outline: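 Calcium signal in dye-loaded TRHR/HEK293 cells; compounds added 5 min before TRH (1 nM final); fluorescence monitored 3 min at 1 s steps.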

[15] = Human pregnane X receptor (PXR) small molecule agonists, qHTS cell viability counter screen (AID 1346977); note: nearly all actives have a fitted effect of over 50% in size
Outline: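 Tox21 qHTS format; PXR-Luc HepG2, 2,000/well, charcoal-stripped FBS 5%. Cpd exposure 24hr. Read: CellTiter-Fluor fluorescence, multiplexed with luciferase.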

[16] = Caspase-3/7 induction in HepG2 cells by small molecules, qHTS cell viability counter screen (AID 1346981); note: series mostly up to about 92 µM; nearly all actives have a fitted effect of over 30% in size
Outline: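 After a 5-hr attachment period at 37 C and 5% CO2, wild-type HepG2 cells received compounds in DMSO. Sixteen hours later CellTiter-Fluor was dispensed and the fluorescent signal quantified after a further hour.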

[17] = Caspase-3/7 induction in CHO-K1 cells by small molecules, qHTS cell viability counter screen (AID 1346979); note: nearly all actives have a fitted effect of over 35% in size
Outline: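 CellTiter-Fluor viability check, qHTS format: wild-type CHO-K1, 16hr compound treatment, 1hr reagent incubation, fluorescence read.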

[18] = target: Nuclear receptor subfamily 1 group I member 2 (Rattus norvegicus) (UniProt Q9R1A7); experiment: Rat pregnane X receptor (rPXR) activation by small molecules, qHTS assay (AID 1346983); settings: rPXR luciferase reporter cells, One-Glo luminescence, 24 h; max activation: active compounds read high; note: nearly all actives have a fitted effect of over 20% in size
Outline: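 Cell-based rPXR activation assay: rPXR cells, 2,000 per well, rested 5hr at 37 C, then exposed to compounds in DMSO for 24 hr at 37 C. Luciferase activity read by One-Glo luminescence after 30 min at room temperature.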

[19] = target: Nuclear receptor subfamily 1 group I member 2 (Homo sapiens) (UniProt O75469); experiment: CYP3A4 induction through human pregnane X receptor (PXR) by small molecules, qHTS assay (AID 1346984); note: nearly all actives have a fitted effect of over 40% in size
Outline: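 Cells (DPX-2; HepG2 with PXR element plus CYP3A4-promoter luciferase) settled 5hr, then were treated 24hr at 37C. A 3hr, 3uM-final Luciferin-IPA step preceded luminescence measurement with One-Glo.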

[20] = target: Nuclear receptor subfamily 1 group I member 2 (Homo sapiens) (UniProt O75469); experiment: Human pregnane X receptor (PXR) activation by small molecules, qHTS assay (AID 1346985); note: nearly all actives have a fitted effect of over 40% in size
Outline: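 DPX-2 cells (HepG2 co-transfected with a PXR response element and a CYP3A4-promoter luciferase construct) were seeded at 2,000 per well, rested 5 hr at 37C, then exposed to DMSO-dissolved compounds for 24 hr. Activation was read as luciferase luminescence.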
% is set by controls: 0 for no effect and ±100 for the full control effect.

Chain of Progesterone receptor (Homo sapiens) (P06401 whole entry, looked up): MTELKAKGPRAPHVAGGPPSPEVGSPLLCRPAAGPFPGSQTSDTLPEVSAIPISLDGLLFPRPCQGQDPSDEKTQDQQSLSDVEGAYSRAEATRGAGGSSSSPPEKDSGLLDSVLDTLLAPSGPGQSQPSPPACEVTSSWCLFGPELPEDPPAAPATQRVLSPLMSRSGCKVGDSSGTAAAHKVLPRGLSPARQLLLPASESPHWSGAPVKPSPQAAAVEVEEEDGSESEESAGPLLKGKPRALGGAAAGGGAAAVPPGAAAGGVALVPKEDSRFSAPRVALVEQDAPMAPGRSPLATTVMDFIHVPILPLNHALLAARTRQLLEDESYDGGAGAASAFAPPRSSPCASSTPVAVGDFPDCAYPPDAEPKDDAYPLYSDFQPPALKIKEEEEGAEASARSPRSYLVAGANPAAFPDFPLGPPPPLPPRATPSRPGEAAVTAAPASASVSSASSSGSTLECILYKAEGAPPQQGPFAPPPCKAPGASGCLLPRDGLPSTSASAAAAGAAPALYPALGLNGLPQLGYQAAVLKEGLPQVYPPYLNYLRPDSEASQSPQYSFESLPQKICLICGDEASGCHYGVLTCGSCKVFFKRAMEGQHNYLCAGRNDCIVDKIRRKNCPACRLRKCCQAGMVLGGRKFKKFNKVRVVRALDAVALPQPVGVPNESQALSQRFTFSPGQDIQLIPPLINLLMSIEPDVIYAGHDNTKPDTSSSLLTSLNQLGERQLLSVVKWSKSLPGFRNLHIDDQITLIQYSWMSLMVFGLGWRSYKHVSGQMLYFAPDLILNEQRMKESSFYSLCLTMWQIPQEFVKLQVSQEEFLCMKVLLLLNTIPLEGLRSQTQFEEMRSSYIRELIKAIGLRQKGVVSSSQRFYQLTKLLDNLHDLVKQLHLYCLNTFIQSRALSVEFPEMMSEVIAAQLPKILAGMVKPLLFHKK
Chain of Thyrotropin receptor (Homo sapiens) (P16473 whole entry, looked up): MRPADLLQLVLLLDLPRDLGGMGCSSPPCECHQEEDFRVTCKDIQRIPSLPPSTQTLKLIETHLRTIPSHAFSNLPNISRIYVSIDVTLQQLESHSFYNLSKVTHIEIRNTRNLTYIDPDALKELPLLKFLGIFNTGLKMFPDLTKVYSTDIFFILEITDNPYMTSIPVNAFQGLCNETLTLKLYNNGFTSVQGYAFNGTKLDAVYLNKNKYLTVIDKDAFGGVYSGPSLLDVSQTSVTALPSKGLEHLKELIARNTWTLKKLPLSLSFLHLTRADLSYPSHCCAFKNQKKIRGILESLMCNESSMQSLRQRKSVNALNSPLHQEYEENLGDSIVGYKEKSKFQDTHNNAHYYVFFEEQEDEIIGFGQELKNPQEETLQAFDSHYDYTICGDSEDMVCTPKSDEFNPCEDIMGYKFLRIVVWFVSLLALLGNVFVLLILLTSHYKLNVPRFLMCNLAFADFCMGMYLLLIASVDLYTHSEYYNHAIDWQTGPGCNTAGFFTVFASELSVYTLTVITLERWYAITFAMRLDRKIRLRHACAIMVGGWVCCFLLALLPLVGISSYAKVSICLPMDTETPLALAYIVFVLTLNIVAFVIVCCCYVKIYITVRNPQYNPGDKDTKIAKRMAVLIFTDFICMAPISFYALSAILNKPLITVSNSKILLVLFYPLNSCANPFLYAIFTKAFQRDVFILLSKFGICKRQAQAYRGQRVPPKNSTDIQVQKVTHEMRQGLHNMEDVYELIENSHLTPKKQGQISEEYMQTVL
Chain of Nuclear receptor subfamily 1 group I member 2 (Rattus norvegicus) (Q9R1A7 whole entry, looked up): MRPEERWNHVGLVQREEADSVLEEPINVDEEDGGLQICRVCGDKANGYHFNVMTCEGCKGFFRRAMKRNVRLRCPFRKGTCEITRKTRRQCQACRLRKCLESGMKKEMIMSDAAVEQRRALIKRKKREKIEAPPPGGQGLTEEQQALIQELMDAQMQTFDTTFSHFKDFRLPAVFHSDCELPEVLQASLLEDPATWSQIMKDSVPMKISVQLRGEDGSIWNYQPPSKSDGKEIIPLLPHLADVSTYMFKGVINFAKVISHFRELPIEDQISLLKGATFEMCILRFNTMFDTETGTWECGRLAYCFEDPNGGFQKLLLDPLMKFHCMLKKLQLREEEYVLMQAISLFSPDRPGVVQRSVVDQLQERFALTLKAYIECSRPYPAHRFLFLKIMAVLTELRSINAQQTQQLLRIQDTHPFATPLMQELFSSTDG
Chain of Thyrotropin-releasing hormone receptor (Homo sapiens) (P34981 whole entry, looked up): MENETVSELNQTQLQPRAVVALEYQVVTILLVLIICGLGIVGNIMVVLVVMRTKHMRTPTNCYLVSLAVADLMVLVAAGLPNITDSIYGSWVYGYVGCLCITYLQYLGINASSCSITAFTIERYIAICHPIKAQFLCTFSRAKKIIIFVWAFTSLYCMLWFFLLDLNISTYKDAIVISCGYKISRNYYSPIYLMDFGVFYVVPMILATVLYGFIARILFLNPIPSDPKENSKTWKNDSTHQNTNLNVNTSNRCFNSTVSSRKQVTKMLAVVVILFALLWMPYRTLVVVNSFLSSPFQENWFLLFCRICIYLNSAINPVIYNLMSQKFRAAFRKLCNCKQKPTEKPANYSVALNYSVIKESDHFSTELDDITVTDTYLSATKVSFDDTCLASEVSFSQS
Chain of Nuclear receptor subfamily 1 group I member 2 (Homo sapiens) (O75469 whole entry, looked up): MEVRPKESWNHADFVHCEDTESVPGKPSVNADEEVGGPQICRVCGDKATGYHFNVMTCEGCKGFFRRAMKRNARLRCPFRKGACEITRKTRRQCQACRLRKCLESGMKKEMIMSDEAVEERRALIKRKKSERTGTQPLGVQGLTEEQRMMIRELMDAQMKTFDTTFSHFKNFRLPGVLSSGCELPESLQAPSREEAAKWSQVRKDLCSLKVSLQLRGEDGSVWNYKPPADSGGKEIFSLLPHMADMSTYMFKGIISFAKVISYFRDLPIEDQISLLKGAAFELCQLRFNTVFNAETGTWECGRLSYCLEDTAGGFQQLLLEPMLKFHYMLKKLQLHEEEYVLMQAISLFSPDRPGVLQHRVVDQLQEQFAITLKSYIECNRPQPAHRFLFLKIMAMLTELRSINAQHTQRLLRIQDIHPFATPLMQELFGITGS

O=C1Nc2ccc([N+](=O)[O-])cc2C1=O
inactive: Potency [1] | Potency [2] | Potency [3] | Potency [4] | outcome [5] | outcome [6] | outcome [7] | Potency [8] | Potency [9] | outcome [10] | Potency [11]

O=c1oc2c(O)c(O)cc3c(=O)oc4c(O)c(O)cc1c4c23
inactive: activity change, negative = cytotoxicity [12] -2.74% [at 19 µM] | activation [13] -0.0631% [at 19 µM] | activity change, negative = inhibition [2] 7.58% [at 18.9 µM] | Potency [3] | activity change, negative = cytotoxicity [4] -1.25% [at 19 µM] | viability change, negative = cytotoxic [5] -7.88% [at 15.8 µM] | activity change, negative = cytotoxicity [6] 10.9% [at 15.8 µM] | activation [7] 5.13% [at 15.8 µM] | activity, negative = inhibition [14] 1.88% [at 10.5 µM] | activation [8] 0.184% [at 11.8 µM] | activity change, negative = cytotoxicity [15] 4.42% [at 19 µM] | caspase activation [9] 0.0819% [at 19 µM] | caspase-3/7 activation [10] 0.998% [at 19 µM] | activity change, negative = cytotoxicity [16] 1.61% [at 19 µM] | activation [11] -29.4% [at 19 µM]

CCCN(CCC)C(=O)C(CCC(=O)O)NC(=O)c1ccccc1 (stereo unspecified)
inactive: Potency [12] | Potency [13] | Potency [2] | Potency [3] | Potency [4] | outcome [5] | outcome [6] | outcome [7] | outcome [14] | Potency [8] | Potency [15] | Potency [9] | Potency [17] | outcome [10] | Potency [11] | max activation [18] 0.444% | Potency [19] | Potency [20]

CC(Oc1c(Cl)cccc1Cl)C1=NCCN1 (stereo unspecified)
inactive: Potency [1] | Potency [12] | outcome [5] | outcome [6] | outcome [14] | Potency [8] | Potency [15] | Potency [9] | Potency [17] | outcome [10]

CCOc1ccccc1N
inactive: Potency [1] | Potency [13] | Potency [2] | Potency [3] | outcome [5] | outcome [6] | outcome [7] | Potency [15] | Potency [9] | Potency [17] | outcome [10] | Potency [16] | Potency [11]

NC1=NCC2c3ccccc3Cc3ccccc3N12 (stereo unspecified)
inactive: Potency [12] | Potency [13] | Potency [2] | Potency [3] | Potency [4] | outcome [5] | outcome [6] | outcome [7] | outcome [14] | Potency [8] | Potency [15] | Potency [17] | outcome [10] | Potency [16] | max activation [18] 0.173%

OCCN(CCO)c1ccccc1
inactive: Potency [12] | Potency [13] | Potency [2] | Potency [3] | Potency [4] | outcome [5] | outcome [6] | outcome [7] | Potency [8] | Potency [15] | Potency [9] | outcome [10] | Potency [11]

O=C(O)c1cccc(Cl)c1Cl
inactive: Potency [1] | Potency [12] | Potency [4] | outcome [5] | outcome [6] | outcome [7] | Potency [15] | Potency [9] | Potency [17] | outcome [10] | Potency [16] | Potency [11]

C=CC(C)(O)CC/C=C(\C)CCC=C(C)C (stereo unspecified)
inactive: Potency [12] | Potency [13] | Potency [2] | Potency [3] | Potency [4] | outcome [5] | outcome [6] | outcome [7] | outcome [14] | Potency [8] | Potency [15] | Potency [9] | Potency [17] | outcome [10] | Potency [16] | Potency [11] | max activation [18] 3.74% | Potency [19] | Potency [20]
